According to the supplement of paper PMC6555819:

Tests used:
Assay in all cases: PBM binding z-score (relative to random genomic background probes); higher = stronger binding; sequences stand for … in GC…GCGATTGACAGCGTAGAATGAAGG
[1] = system: FXR:RXRa (NR concentration 270 nM, RXRa partner concentration 90 nM)
Method in brief: (§1)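 Binding buffer was PBS pH 7.4 with 2% milk, 0.02% Triton X-100, 1 mM DTT, 0.2 mg/mL BSA and 0.4 mg/ml salmon testes DNA. In it, ligand-free nuclear receptor dimers were incubated 1 h on custom Agilent 4×180K protein-binding microarrays carrying double-stranded probes. Antibodies against each partner (one per run) detected binding, and z-scores were calculated against random background probes after regression normalization of scanned fluorescence.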

[2] = system: LXRa:RXRa (NR concentration 270 nM, RXRa partner concentration 90 nM)
Method in brief: as §1

[3] = system: LXRa homodimer (NR concentration 270 nM)
Method in brief: as §1

[4] = system: LXRb:RXRa (NR concentration 270 nM, RXRa partner concentration 90 nM)
Method in brief: as §1

[5] = system: LXRb homodimer (NR concentration 270 nM)
Method in brief: as §1

[6] = system: PPARa:RXRa (NR concentration 270 nM, RXRa partner concentration 90 nM)
Method in brief: as §1

[7] = system: PPARg:RXRa (NR concentration 180 nM, RXRa partner concentration 90 nM)
Method in brief: as §1

[8] = system: PPARg:RXRa 270nM:90nM, anti-RXR (NR concentration 270 nM, RXRa partner concentration 90 nM)
Method in brief: as §1

[9] = system: PPARg:RXRa 30nM:10nM, anti-RXR (NR concentration 30 nM, RXRa partner concentration 10 nM)
Method in brief: as §1

[10] = system: PPARg:RXRa 90nM:30nM, anti-RXR (NR concentration 90 nM, RXRa partner concentration 30 nM)
Method in brief: as §1

[11] = system: PPARg:RXRa DBDmut IVT, anti-RXR (DBD mutation: RXRa K156A/R161A, NR concentration 270 nM, RXRa partner concentration 90 nM)
Method in brief: as §1

[12] = system: PPARg:RXRa IVT, anti-PPARg (NR concentration 270 nM, RXRa partner concentration 90 nM)
Method in brief: as §1

[13] = system: PPARg DBDmut:RXRa IVT, anti-PPARg (DBD mutation: PPARg1 K132A/R137A, NR concentration 270 nM, RXRa partner concentration 90 nM)
Method in brief: as §1

[14] = system: PPARg DBDmut IVT, anti-PPARg (DBD mutation: PPARg1 K132A/R137A, NR concentration 270 nM)
Method in brief: as §1

[15] = system: PPARg homodimer (NR concentration 180 nM)
Method in brief: as §1

[16] = system: PXR:RXRa (NR concentration 270 nM, RXRa partner concentration 90 nM)
Method in brief: as §1

[17] = system: PXR homodimer (NR concentration 270 nM)
Method in brief: as §1

[18] = system: RARa:RXR (NR concentration 270 nM, RXRa partner concentration 90 nM)
Method in brief: as §1

[19] = system: RARa homodimer (NR concentration 270 nM)
Method in brief: as §1

[20] = system: RARb:RXRa (NR concentration 270 nM, RXRa partner concentration 90 nM)
Method in brief: as §1

Row | Sequence | PBM binding z-score [1] | PBM binding z-score [2] | PBM binding z-score [3] | PBM binding z-score [4] | PBM binding z-score [5] | PBM binding z-score [6] | PBM binding z-score [7] | PBM binding z-score [8] | PBM binding z-score [9] | PBM binding z-score [10] | PBM binding z-score [11] | PBM binding z-score [12] | PBM binding z-score [13] | PBM binding z-score [14] | PBM binding z-score [15] | PBM binding z-score [16] | PBM binding z-score [17] | PBM binding z-score [18] | PBM binding z-score [19] | PBM binding z-score [20]
1 | ACAGACAGGTGATCAAGGTAACTCAGGCTATCAT | 0.0446 | -0.068 | -0.091 | -0.153 | -0.411 | -0.038 | 0.479 | -0.0434 | -0.141 | -0.12 | 0.0346 | 0.406 | -0.281 | 0.238 | 0.161 | -0.179 | 0.0426 | 0.35 | 0.298 | 0.165
2 | GCTAGTTGGTCAGTAAAAGGTCCCACACCGGTCG | -0.338 | -0.272 | -0.431 | -0.485 | -0.39 | -0.0763 | -0.0473 | 0.383 | -0.539 | -0.225 | 0.066 | 0.0788 | -0.0613 | -0.438 | 0.327 | -0.35 | -0.579 | 0.0824 | 0.292 | 0.845
3 | CGAACTAGGTCTGAACAGGACAGTGAAGGATGAT | -0.499 | -0.813 | -0.618 | -0.891 | -0.912 | -0.134 | 0.652 | -0.276 | -0.221 | -0.128 | 1.88 | 0.996 | -0.255 | -0.111 | -0.44 | -0.688 | -0.469 | -0.635 | -0.454 | -0.192
4 | CTCGAAAGGTCGTGCTCAGGTGAGTATTCCAAAC | 5.42 | 3.85 | 0.158 | 3.32 | 0.259 | 4.52 | 2.26 | 3.47 | 0.582 | 1.86 | 0.897 | 1.51 | 0.28 | 0.396 | 1.7 | 3.33 | 0.16 | 4.06 | 0.262 | 3.76
5 | GCGACTGGGGAAAAGCAGGTTACCATAAGGTTGG | -0.282 | -0.412 | -0.496 | 0.0547 | -1.04 | 0.442 | 0.406 | 0.154 | -0.554 | 0.0241 | 0.483 | 0.632 | -0.499 | -1.11 | 0.255 | -0.0375 | -0.35 | 0.407 | -0.675 | -0.16
6 | GCTGCTAGGTCAACAGATGGTCAGCTAAAGCTCG | 3.13 | 2.22 | -0.297 | 1.37 | -0.198 | 2.99 | 2.43 | 2.5 | 0.277 | 1.86 | 4.44 | 3.68 | -0.0685 | -0.727 | 1.6 | 1.22 | -0.762 | 2.23 | -0.595 | 3.97
